Test results from publication PMC4336329 (PLoS ONE, 2015).
The whole screen tested about 310,000 compounds, of which about 14,000 (4.5%) showed an effect of 50% or more. Effects have a minus sign here. What follows is part of a selection rich in strong results, with near analogues and random picks from the rest.

molecular target: human ether-à-go-go-related gene (hERG) potassium channel (human, UniProt Q12809); assay: primary screen, population patch clamp on CHO cells stably expressing hERG; higher = less effect of the substance
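Note: peak tail current of the secondary pulse compared with the same well before compound.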

human ether-à-go-go-related gene (hERG) potassium channel, sequence (Q12809 whole entry, looked up): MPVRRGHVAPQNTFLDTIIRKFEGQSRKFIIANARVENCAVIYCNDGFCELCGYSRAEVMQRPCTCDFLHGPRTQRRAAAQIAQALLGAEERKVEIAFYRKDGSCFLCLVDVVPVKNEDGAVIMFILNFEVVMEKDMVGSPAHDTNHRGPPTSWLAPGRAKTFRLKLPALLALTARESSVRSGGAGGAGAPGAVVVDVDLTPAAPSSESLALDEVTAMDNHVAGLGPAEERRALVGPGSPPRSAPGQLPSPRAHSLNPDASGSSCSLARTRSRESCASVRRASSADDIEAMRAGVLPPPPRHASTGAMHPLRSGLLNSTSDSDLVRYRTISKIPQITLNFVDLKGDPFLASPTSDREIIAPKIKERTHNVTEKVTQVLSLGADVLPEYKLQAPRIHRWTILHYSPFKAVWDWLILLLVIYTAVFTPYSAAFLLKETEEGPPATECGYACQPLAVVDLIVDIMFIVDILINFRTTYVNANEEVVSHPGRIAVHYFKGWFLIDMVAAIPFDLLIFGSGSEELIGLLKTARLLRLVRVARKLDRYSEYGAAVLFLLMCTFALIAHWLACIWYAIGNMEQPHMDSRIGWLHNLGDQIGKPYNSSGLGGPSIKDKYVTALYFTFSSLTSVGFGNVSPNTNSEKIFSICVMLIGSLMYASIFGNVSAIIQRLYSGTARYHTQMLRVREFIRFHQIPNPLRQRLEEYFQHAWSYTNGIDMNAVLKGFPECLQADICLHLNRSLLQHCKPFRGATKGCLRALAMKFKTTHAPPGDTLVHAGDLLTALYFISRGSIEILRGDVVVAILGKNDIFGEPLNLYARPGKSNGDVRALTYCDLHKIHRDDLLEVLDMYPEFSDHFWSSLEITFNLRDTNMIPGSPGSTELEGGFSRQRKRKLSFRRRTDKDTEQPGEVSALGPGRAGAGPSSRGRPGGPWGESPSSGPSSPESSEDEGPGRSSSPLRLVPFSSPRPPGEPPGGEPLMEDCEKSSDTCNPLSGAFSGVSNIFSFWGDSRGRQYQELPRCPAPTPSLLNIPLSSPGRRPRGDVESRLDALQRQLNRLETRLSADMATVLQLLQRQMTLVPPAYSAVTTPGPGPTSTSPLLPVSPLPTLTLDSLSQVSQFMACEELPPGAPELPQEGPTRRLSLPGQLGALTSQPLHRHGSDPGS

| Structure (SMILES) | hERG current change (%, negative = inhibition) at 10uM [%] |
| --- | --- |
| O=C1CC2(CCN(C(=O)COc3ccc(F)cc3)CC2)Oc2ccccc21 | -42.6 |
| Cc1cc(NC(=O)Cn2nnc3sc4c(c3c2=O)CCCC4)no1 | 9.97 |
| C[C@H]1C=C(C(=O)N2CCN(Cc3ccc4c(c3)OCO4)CC2)O[C@@H](OCc2ccc(CO)cc2)C1 | -70.7 |
| N#Cc1ccccc1S(=O)(=O)N1CCN(CC(=O)NCC2(N3CCOCC3)CCCCC2)CC1 | -27.3 |
| Cc1c(N=C/C=C2/N(C)c3ccccc3C2(C)C)c(=O)n(-c2ccccc2)n1C | -38.1 |
| CCN(CC)S(=O)(=O)c1cccc(C(=O)Oc2cccnc2)c1 | -8.07 |
| COc1ccc(CN2CC(=O)N(c3ccc(C)c(C)c3)C2=S)cc1OC | 12.2 |
| Cc1cccc(NC(=O)C2CCC(CNC(=O)[C@@H]3Cc4ccccc4CN3)CC2)c1 (some centres unmarked) | -2.36 |
| Cc1nn(-c2ccccc2)nc1C(=O)Nc1ccc2[nH]ncc2c1 | 6.02 |
| Cc1ccc(Cn2ccc(NC(=O)c3cc(-c4ccc(Cl)cc4)on3)n2)cc1 | 17.3 |
| c1csc(C2Nc3cccc4cccc(c34)N2)c1 | -17.2 |
| CCCCc1ccc(NC(=O)C(=O)NCCN2CCN(C(=O)c3ccc([N+](=O)[O-])cc3)CC2)cc1 | -22.4 |
| O=C1N(c2ccc(Cl)c(Cl)c2)CN(Cc2ccccc2)CN1n1cnnc1 | -25.9 |
| CS(=O)(=O)N1CCN(c2ccccc2NC(=O)c2cc3ccccc3o2)CC1 | 7.78 |
| CCCN(CC(=O)Nc1ccccc1OC)C(=O)Cc1ccc2c(c1)CCC2 | -18.1 |
| COc1ccc(C2=NN(CN3C(=O)C(=O)c4ccccc43)C(c3ccc(OC)cc3)C2)cc1 (centres unmarked) | 9.84 |
| Cc1csc2nc(COC(=O)c3ccc(Cl)c([N+](=O)[O-])c3)cc(=O)n12 | -63.1 |
| COCC(=O)N1CCC(n2nnc3cc(C(F)(F)F)ccc32)CC1 | -22 |
| COC(=O)C1CN(C(=O)COc2cccc(C)c2C)c2ccccc2O1 (centres unmarked) | -6.63 |
| COc1ccc(N2CCN(c3nc(NCCc4ccc(OC)c(OC)c4)nc(OC)n3)CC2)cc1 | -78.3 |
| COc1ccc(N2C(=NC(=O)c3ccccc3)SC3CS(=O)(=O)CC32)cc1 (centres unmarked) | 5.27 |
| Nc1nc(CN2CCN(c3ccccn3)CC2)nc(Nc2ccc(Cl)cc2)n1 | -74.8 |

| Structure (SMILES) | hERG current change (%, negative = inhibition) at 10uM [%] |
| --- | --- |
| CCCN(CCC)CC(O)CN(c1ccccc1)S(=O)(=O)c1ccc(C)cc1 (centres unmarked) | -80.3 |
| COc1ccc(-c2nc(CNS(=O)(=O)c3ccc(OC)c(OC)c3)cs2)cc1 | -1.76 |
| CCNC(=S)N/N=C(\C)c1ccc2c(c1)OCCO2 | 13.4 |
| CC(=O)N1CCC2(CC1)CC(=O)c1cc(OCC(=O)NCc3ccc(C)cc3)ccc1O2 | -21.3 |
| CCN1CCN(c2ccc(S(=O)(=O)N3CCCCC3)cc2NC(=O)c2ccc(C)o2)CC1 | -75.7 |
| COCCOC(=O)/C(C#N)=C/c1cn(Cc2ccccc2)nc1-c1cccnc1 | -67.1 |
| CCOC(=O)C1(CCc2ccccc2)CCN(Cc2cccc3cnccc23)CC1 | -69.6 |
| CSc1ccc(CNC(=O)C(C)n2nc(C)c3c(C)n(-c4ccccc4)nc3c2=O)cc1 (centres unmarked) | -38.2 |
| CCOc1ccc(CN2CCCC(CNC(=O)c3ccc(F)cc3)C2)cc1CO (centres unmarked) | -68.1 |
| Cc1ccc(CNC(=O)c2ccc(Br)o2)cc1 | -18 |
| Cc1cc(C)c(S(=O)(=O)c2ccccc2C)c(OCCN(C)C)n1 | -20.2 |
| O=C1[C@H]2CC3CCC2(O3)[C@@H]2OCCCN12 (some centres unmarked) | 4.02 |
| Cc1cc(=O)oc(C)c1C(=O)NCCN(C)Cc1ccccc1 | 8.33 |
| CCN1C(=NCCOC)N[C@@H](c2cccs2)C(C(=O)OC)=C1C | -5.96 |
| O=C(NC1CCCC1)c1cc2nc(-c3ccco3)cc(C(F)(F)F)n2n1 | 20.1 |
| COc1ccc(CC(=O)N2CCN=C2SCc2cccc([N+](=O)[O-])c2)cc1 | -5.33 |
| O=C(NCc1ccc2c(c1)OCO2)Nc1ccc(Cl)cc1 | 5.12 |
| CS(=O)(=O)N(CC(=O)Nc1ccccc1C(=O)NCc1ccco1)c1ccc2c(c1)OCCO2 | -5.03 |
| Cc1cccc(-c2nnn(Cc3nnc(NC(=O)c4ccccc4)s3)n2)c1 | 4.02 |
| COC(=O)c1ccc2c(c1)C(=O)/C(=C/c1ccc(O)cc1)O2 | 18.2 |
| CCOC(=O)c1cc2sccc2n1CCCN1C(=O)c2ccccc2C1=O | 6.01 |
| CCOc1ccc(N2C(=O)CC(NCCNc3ccc(C(=O)c4cccs4)cc3)C2=O)cc1 (centres unmarked) | -71.5 |

| Structure (SMILES) | hERG current change (%, negative = inhibition) at 10uM [%] |
| --- | --- |
| Cc1ccc(CCNC(=O)C23CN(Cc4ccccc4)CC2C(c2ccc([N+](=O)[O-])cc2)=NO3)cc1 (centres unmarked) | -24 |
| CC(O)CNCc1ccc(Cl)cc1Cl.Cl (centres unmarked) | 12.3 |
| NS(=O)(=O)c1ccc(CCNC(=O)c2ccc(-c3ccccc3)cc2)cc1 | 9.92 |
| OCCc1ccc(-c2ccc(Cl)cc2)o1 | 7.65 |
| Cc1sc2ccccc2[n+]1CC(=O)c1ccccc1.[Br-] | 18.7 |
| Cc1cccc(NC(=O)CN2CCN(CC(=O)NCc3ccc(Cl)cc3Cl)CC2)c1C | -18.2 |
| COCCn1cnnc1SCC(=O)Nc1sccc1C(N)=O | -2.66 |
| O=C(Cc1ccc(Br)cc1)N1CCN(Cc2ccccc2)CC1 | -30.9 |
| O=C(Nc1cccc(C(F)(F)F)c1)c1cncs1 | 20 |
| Cc1ccccc1OCC(O)CN1CCN(c2ccc(Cl)cc2)CC1 (centres unmarked) | -66.3 |
| Cc1cc(C)nc(SCc2nnc(SCc3ccc([N+](=O)[O-])cc3)n2Cc2ccco2)n1 | -80.6 |
| COc1ccc(Cn2cc(C(=O)c3ccccc3)c(=O)c3cc(OC)ccc32)cc1 | -31.3 |
| CC(=O)NS(=O)(=O)c1ccc(NC(=O)c2ccc(S(=O)(=O)N3CCCC3)cc2)cc1 | -0.257 |
| CN1c2ccsc2/C(=N/NC(=O)c2c(F)cccc2F)CS1(=O)=O | 4.31 |
| CCC(=O)N(c1nnc(SCC(=O)NN2C(=O)NC3(CCC(C)CC3)C2=O)s1)C1CC1 (centres unmarked) | -5.47 |
| COc1ccc(OC)c(S(=O)(=O)n2nnc3cc(Cl)ccc32)c1 | 4.31 |
| O=C(O)CSc1nnc(-c2cccs2)n1-c1ccc(Cl)cc1 | -6.94 |
| CC1CN(c2ccc([N+](=O)[O-])nc2)CC(C)O1 (centres unmarked) | -21.6 |
| Cc1cc(Cl)ccc1OCC(=O)N1CCCN(C(=O)COc2ccc(Cl)cc2C)CC1 | -58.5 |
| COc1ccc(-c2nc(CN3CCC(C(=O)NC4CCN(Cc5ccccc5)CC4)CC3)c(C)o2)cc1OC | 1.67 |
| CCOc1cc(C)c(C(C)C)cc1S(=O)(=O)n1ccc(C)n1 | -29.4 |
| Cc1ccc(CN2CCSc3ccc(C(=O)NCc4cccnc4)cc32)cc1 | -2.7 |

| Structure (SMILES) | hERG current change (%, negative = inhibition) at 10uM [%] |
| --- | --- |
| CN1CCN(CCCNC(=O)CCc2nnc3n(Cc4ccccc4Cl)c(=O)c4ccccc4n23)CC1 | 5.29 |
| NS(=O)(=O)c1ccc(CCNC(=O)CN2C(=O)c3ccccc3S2(=O)=O)cc1 | 1.3 |
| CCCCN(CCCNC(=O)CN1C(=O)COc2ccccc21)c1ccccc1 | -26 |
| Cc1ccc(CNC(=O)C2CCCN(c3cnccn3)C2)cc1 (centres unmarked) | -40 |
| O=C(COC(=O)c1cc(S(=O)(=O)N2CCOCC2)cs1)c1ccccc1 | -0.734 |
| CN(Cc1ccccc1N1CCCC1)C(=O)c1cc2cc(Cl)ccc2o1 | -13.4 |
| Br.O=C(CN1C2=NCCCN2c2ccccc21)c1ccc(Br)s1 | -67.2 |
| Cc1ccc(C(=O)N2CCCC(c3nc4c(nnn4Cc4ccccc4)c(=O)[nH]3)C2)cc1 (centres unmarked) | -62.4 |
| O=C(Nc1ccccc1C(=O)O)c1cc(S(=O)(=O)N2CCCCC2)cs1 | 10.1 |
| CN(C)CCn1c2c(c(SCC(=O)Nc3cccc4ccccc34)nc1=O)CCC2 | -13.6 |
| Cc1cc(C)cc(NC(=O)C2C3C=CC4(O3)C2C(=O)N(CCN2CCCCC2)C4C(=O)NC2CCCCC2)c1 (centres unmarked) | -40.3 |
| CC(C)(C)NC(=O)C(Cc1ccccc1)NS(=O)(=O)c1cccc2nsnc12 (centres unmarked) | -1.39 |
| COC(=O)C1=C(c2ccc(S(C)(=O)=O)cc2)C[C@@H]2CC[C@H]1N2C(=O)NCc1ccccc1 | -29.6 |
| c1ccc(Cn2c(CNc3nc4ccccc4n3CCN3CCOCC3)nc3ccccc32)cc1 | -84.3 |
| Cc1cccc(C(CC(=O)N2CCCCC2)c2ccccc2)c1O (centres unmarked) | -34.2 |
| Br.CCCCCCn1ccc(=N)cc1 | 1.66 |
| CC(C)NCc1cc(Br)ccc1OCc1ccccc1.Cl | -61.8 |
| Cc1cc(Cl)c(S(=O)(=O)Nc2ccccn2)cc1OCC(N)=O | -71.8 |
| S=C1NCCOCCNC(=S)NCCOCCOCCOCCN1 | 10.2 |
| O=C(/N=C1\NC(=O)C(F)(C(F)(F)F)S1)NC1CCCCC1 (centres unmarked) | 13 |
